The record followed here is PubChem BioAssay (Tox21).

Inconclusive results are not listed. A call without a number means that no potency is given here. The source made the active and inactive calls. Calls come from the whole dose curve; as a rule, active = well fitted activation curve with a large enough effect in the repeat runs; inconclusive = weak or mixed curves; inactive = flat fitted curve, though single readings scatter.

A short description of this experiment: A CellTox Green Cytotoxicity Assay to monitor cytotoxicity in HepG2 cells - 8 hour (AID 1224890). Note: nearly all actives have a fitted effect of over 45% in size. Conditions: CellTox Green fluorescence; series mostly up to 76.8 µM. Put shortly:
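Cytotoxicity was tracked as dead-cell DNA fluorescence in HepG2 cells treated with test compounds at 37 C; each time-point value comes from one kinetic series spanning 0, 8, 16, 24, 32 and 40 h.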
For `O=c1oc2c(O)c(O)cc3c(=O)oc4c(O)c(O)cc1c4c23`, the cytotoxicity increase was -1.27% [at 15.8 µM] (inactive).
Consider `Cc1cc(S(=O)(=O)O)c(N)cc1Cl`, for which the Potency entry was “inactive”.
`O=c1[nH]c(=O)n([C@H]2C[C@H](O)[C@@H](CO)O2)cc1C(F)(F)F`: the Potency result is “inactive”.
The same measure, in the same setting: the same measure for `CC1=C2[C@H](/C=C(\C)C(=O)O)CC[C@@H](C)[C@H]2CC1`: “inactive”; for `Nc1cccc(S(=O)(=O)O)c1`: “inactive”; for `FC(F)(F)C(F)(F)C(F)(F)C(F)(F)C(F)(F)C(F)(F)C(F)(F)C(F)(F)Br`: “inactive”.
`N#CSCC(=O)O`: the Potency result is “inactive”.
As to `CC(=O)O[C@H]1CC[C@@]2(C)C(=CC[C@@H]3[C@@H]2CC[C@]2(C)C(C(C)=O)=CC[C@@H]32)C1`, the Potency result was “inactive”.
As to `CCCC(CCC)(C(=O)OCC)C(=O)OCC`, the Potency entry was “inactive”.
Still for that read-out and setting: the same measure for `CC(Oc1c(Cl)cccc1Cl)C1=NCCN1` (centres undefined): “inactive”; for `CC1=C(CC(=O)O)c2cc(F)ccc2/C1=C\c1ccc(S(C)(=O)=O)cc1`: “inactive”; for `OCCN(CCO)c1ccccc1`: “inactive”.
On the same count and under the same terms, the result for `CCN(CC)CC1CCCCN1CC(=O)N1c2ccccc2C(=O)Nc2cccnc21` (centres undefined) reads “inactive”; that for `COC(C)CCO` (centres undefined), “inactive”; that for `COC(=O)C(C)O` (centres undefined), “inactive”.
Turning to `O=Cc1ccc(O)c(O)c1O`, the Potency entry is “inactive”.
With `CN1CCN(N)CC1`, the Potency result is “inactive”.
With `CN1CCN(C2=Nc3cc(F)ccc3Cc3ccccc32)CC1`, the Potency result was “inactive”.
`CC1(O)CSC(C)(O)CS1` (centres undefined): the Potency result is “inactive”.
